In the library only some 2.2% were active in any assay of this set; here they are far more common.
Mot1-301 SUMO – inhibitors of SUMOylation pathway: yeast Mot1-301 growth rescue | S. cerevisiae Mot1-301 growth rescue, ATP luminescence, 38.5C; percent above DMSO median, 100 means doubled | growth rescue, % at 18.8 µM | hit rate 1% among 320,000 | AID 2716;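 active = every valid replicate shows activation above 250% relative to neutral control wells; inactive = the rest, any valid replicate at or below 250%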;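 note: OY570 slx delta 5 strain wells were the positive control but not used for scaling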
PHOSPHO1 inh – blocks human PHOSPHO1 phosphatase activity. Q8TCT1. recombinant PHOSPHO1, absorbance phosphatase assay. inhibition, % at 13.3 µM. hit rate 1.1% among 290,000; in the data active = inhibition above about 60%
HDAC3 inhib – inhibitors of human histone deacetylase 3. recombinant HDAC3, fluorogenic peptide/trypsin coupled, fluorescence. inhibition, % at 8.3 µM. O15379. hit rate 0.15% among 320,000; in the data active = inhibition above about 26%, passing the limit was not always enough; inconclusive = no clear call, values can overlap the other calls
GASC-1 inh – inhibitors of human GASC-1 (JMJD2C) demethylase; inhibition, % at 2.35 µM; Q9H3R0; hit rate 0.069% among 330,000; GST-JMJD2C(1-420) H3K9me3 demethylation, DELFIA europium;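 active = more than half of a compound's replicate wells show inhibition beyond 50%, single wells judged on their own value; inconclusive = some, but no more than half, of replicates pass 50% inhibition; inactive = no replicate passes 50% inhibition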;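 note: signal counts dimethyl H3K9 product captured on neutravidin plate; 0% = median of DMSO wells and 100% = 0.3 times that DMSO median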
PvdQ inh – P. aeruginosa PvdQ acylase inhibition; purified PvdQ acylase, fluorescence plate reader; inhibition, % at 10 µM; hit rate 0.063% among 340,000; in the data active = inhibition above about 30%, passing the limit was not always enough; inconclusive = no clear call, values can overlap the other calls;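 note: 0% = vehicle neutral wells and 100% = reference inhibitor wells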
p-CIP stab down – compounds decreasing mouse p/CIP protein stability; Q05BA5; F442A p/CIP-EGFP cells, EGFP fluorescence, 16 h; decrease of EGFP signal, % at 10 µM; hit rate 0.01% among 290,000;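 active = EGFP signal decrease of at least 30% at 10 µM or well 3 SD below plate mean, unless failing retest; inactive = the rest, including hits failing retest or dose response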
Target sequence (Q05BA5 1-1403): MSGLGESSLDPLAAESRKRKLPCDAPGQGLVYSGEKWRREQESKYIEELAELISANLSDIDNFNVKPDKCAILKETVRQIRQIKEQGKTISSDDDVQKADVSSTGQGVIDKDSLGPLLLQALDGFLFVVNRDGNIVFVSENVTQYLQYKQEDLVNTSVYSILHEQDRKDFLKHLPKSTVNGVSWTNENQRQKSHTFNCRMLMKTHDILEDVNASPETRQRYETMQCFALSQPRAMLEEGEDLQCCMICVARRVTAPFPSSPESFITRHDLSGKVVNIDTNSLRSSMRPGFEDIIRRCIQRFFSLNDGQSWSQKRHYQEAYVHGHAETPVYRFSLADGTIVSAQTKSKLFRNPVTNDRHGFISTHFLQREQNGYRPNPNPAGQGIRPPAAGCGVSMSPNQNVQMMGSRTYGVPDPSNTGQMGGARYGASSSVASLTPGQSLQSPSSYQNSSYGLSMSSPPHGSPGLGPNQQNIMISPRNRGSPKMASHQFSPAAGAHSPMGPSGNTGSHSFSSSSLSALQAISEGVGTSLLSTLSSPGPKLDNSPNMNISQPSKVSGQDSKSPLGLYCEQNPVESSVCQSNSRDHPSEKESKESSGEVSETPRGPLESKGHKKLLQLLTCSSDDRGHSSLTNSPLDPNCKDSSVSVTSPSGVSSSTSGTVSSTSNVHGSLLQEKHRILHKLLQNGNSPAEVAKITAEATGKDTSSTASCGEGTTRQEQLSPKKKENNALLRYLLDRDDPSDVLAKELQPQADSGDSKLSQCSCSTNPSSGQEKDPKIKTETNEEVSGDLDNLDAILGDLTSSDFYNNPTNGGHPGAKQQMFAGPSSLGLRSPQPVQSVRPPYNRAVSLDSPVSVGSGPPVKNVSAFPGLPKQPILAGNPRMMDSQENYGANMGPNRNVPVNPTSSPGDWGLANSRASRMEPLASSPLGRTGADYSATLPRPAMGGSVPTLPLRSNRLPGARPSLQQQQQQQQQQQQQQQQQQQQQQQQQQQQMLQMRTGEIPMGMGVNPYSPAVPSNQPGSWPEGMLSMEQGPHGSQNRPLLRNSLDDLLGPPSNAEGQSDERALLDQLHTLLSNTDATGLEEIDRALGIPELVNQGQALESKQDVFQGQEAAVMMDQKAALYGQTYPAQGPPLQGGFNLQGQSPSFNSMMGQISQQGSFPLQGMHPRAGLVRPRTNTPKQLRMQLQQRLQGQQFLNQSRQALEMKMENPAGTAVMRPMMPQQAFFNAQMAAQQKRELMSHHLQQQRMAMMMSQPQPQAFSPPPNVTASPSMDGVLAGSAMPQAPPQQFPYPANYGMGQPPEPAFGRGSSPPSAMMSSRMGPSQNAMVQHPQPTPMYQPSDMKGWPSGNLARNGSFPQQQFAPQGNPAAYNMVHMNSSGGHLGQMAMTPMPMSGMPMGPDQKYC
* marks the source's active call; other numbers are inactive results; u = inconclusive; x = no result shown.

SMILES	Mot1-301 SUMO	PHOSPHO1 inh	HDAC3 inhib	GASC-1 inh	PvdQ inh	p-CIP stab down
CC(=O)Nc1nc(=S)ss1	-32.9	78.7*	-1.8	12.7	3.0	-13.8
Cc1nc(C(=O)NNC(=O)c2ccc(C(F)(F)F)cc2)cs1	-14.6	26.8	0.5	-16.2	x	13.3
O=S(=O)(Nc1cc(Sc2cccc3cccnc23)c(O)c2ccccc12)c1ccccc1	x	60.3*	x	-11.8	x	3.2
O=C(NCc1n[nH]c(=S)n1-c1ccc(Br)cc1)c1ccc(S(=O)(=O)N2CCOCC2)cc1	66.0	76.6*	5.1	-19.8	-11.6	-18.6
O=C(CSc1nc2ccccc2n1CCc1ccccc1)NC1CC1	2.5	-7.1	10.8	-6.6	-10.2	-6.1
COc1ccc(-c2noc(CSc3nc(-c4ccccc4)cc(=O)[nH]3)n2)cc1	40.7	102.0*	2.7	2.9	-6.4	7.8
Cc1ccc2c([N+](=O)[O-])c(C)ccc2n1	59.8	65.2*	-6.7	1.5	-7.9	0.5
Cc1ccc(NC(=O)c2ccc(N3CCCC3=O)cc2)cc1S(=O)(=O)N1CCCCC1	11.8	x	0.5	0.7	-6.7	x
Cc1cccc(NC(=O)c2sc3nc4c(c(-c5cccs5)c3c2N)CN(C)CC4)c1	-17.4	-20.6	2.8	-1.0	-4.4	-3.8
Cc1c(C(=O)Nc2c(C)n(C)n(-c3ccccc3)c2=O)oc2ccc(Cl)cc12	9.9	70.6*	3.0	5.3	-0.7	-5.7
COc1ccc(NC(=O)COc2ccc(Br)cc2)c(OC)c1	2.7	60.0*	-0.7	9.1	-1.3	2.6
Cc1nc2ccc(C(=O)N/N=C/c3cc([N+](=O)[O-])ccc3O)cc2[nH]1	12.5	22.8	12.2	57.6*	-10.6	-4.8
O=C(N/N=C/c1ccccc1[N+](=O)[O-])c1ccc2nc[nH]c2c1	1.4	35.7	96.3*	-8.3	-18.5	-8.8
CCN(C[C@H]1N[C@@](C)(C(=O)OC)[C@H]2C(=O)N(Cc3ccccc3)C(=O)[C@@H]12)S(=O)(=O)c1ccc(C)cc1	x	x	x	x	-3.5	x
O=S(=O)(Nc1nccs1)c1ccc(Br)cc1	8.1	19.2	6.9	-4.9	3.4	5.0
O=C(CSc1ncnc2nc[nH]c12)c1ccc(Cl)cc1	7.6	30.6	22.8	20.5	-15.3	5.1
O=C1NC(=S)S/C1=C1\Sc2ccccc2N1CCCS(=O)(=O)O	-0.5	71.5*	6.5	7.0	-6.4	-2.6
CCn1ccnc1CN(C)Cc1nc(-c2ccc(C(=O)OC)cc2)no1	0.1	60.5*	3.3	-13.8	-11.8	-7.6
CCOC(=O)c1c(N)sc(-c2ccccc2)c1C	116.6	-3.5	14.9	3.1	-4.0	-27.8
O=C(Nc1ccccn1)c1ccc(C(=O)c2ccccc2)cc1	-7.2	x	-3.6	31.0	1.2	x
Fc1ccc(-c2csc(-c3ccccn3)n2)cc1F	279.1	14.7	3.1	-3.5	33.1*	-2.3
COc1ccc(/C=C2/N=C(c3cccs3)OC2=O)cc1OC(C)C	891.9*	7.8	11.7	-6.3	-17.6	-2.5
O=C(COC(=O)/C=C/c1ccc(OC(F)F)cc1)Nc1ccc2[nH]c(=O)[nH]c2c1	-5.7	x	1.4	0.8	-23.1	x
CCc1nnc(NC(=O)c2sc3nc4cc(C)ccc4cc3c2N)s1	30.4	99.1*	3.9	-7.5	-11.5	-2.2
CCOC(=O)N1CCN(C(=O)CCn2c(=S)[nH]c3cc(OCC)c(OCC)cc3c2=O)CC1	35.9	66.2*	5.2	-7.0	x	-8.6
SMILES	Mot1-301 SUMO	PHOSPHO1 inh	HDAC3 inhib	GASC-1 inh	PvdQ inh	p-CIP stab down
O=C(Nc1ccc(Cl)cc1F)c1ccc2c(c1)C(=O)N(Cc1ccncc1)C2=O	24.1	x	-2.6	-6.8	x	x
CC(=O)n1c2ccccc2c2nc3ccccc3nc21	8.6	44.4	-4.2	-0.1	-4.6	-159.4
Cc1ccc(OS(=O)(=O)c2cn(C)c(=O)n(C)c2=O)cc1C	12.7	25.6	2.3	-15.2	-7.1	2.4
COc1cc(NC(=O)c2cc(S(=O)(=O)N3CCc4ccccc43)cn2C)cc(OC)c1OC	-3.1	64.9*	2.1	-0.3	1.3	-0.4
COc1cccc(Nc2nnc(SCC(=O)Nc3sccc3C(N)=O)s2)c1	11.5	61.8*	6.8	-2.7	-1.2	-13.6
Cc1ccc(S(=O)(=O)Nc2ccccc2C(=O)NCC2CCCO2)cc1 (centres undefined)	-8.4	42.7	x	-1.4	x	-1.2
Cc1c(NC(=O)Nc2cccc(F)c2)c(=O)n(-c2ccccc2)n1C	-20.7	61.0*	-3.6	-1.4	-7.9	-4.3
Nc1c(C(=O)c2ccccc2)sc2nsc(SCCN3CCOCC3)c12	-33.2	60.8*	13.7	19.7	x	-4.6
CC(C)(C)c1ccccc1NC(=S)NC1CCCCC1	8.4	9.5	-0.2	5.3	3.0	-34.0
CCCNC(=O)c1ccccc1NC(=O)c1ccc(CSc2ccccc2)cc1	358.1*	7.0	13.4	-1.9	-12.6	-16.7
c1ccc2c(CSc3ncnc4nc[nH]c34)cccc2c1	294.6*	51.8	x	-0.2	-9.0	-11.4
Cc1oc(-c2ccccc2F)nc1CSCC(=O)NC1CC1	-2.7	75.1*	1.9	9.7	-16.5	-2.4
c1ccc(Cc2noc(CN3CCC(CN4CCOCC4)CC3)n2)cc1	34.7	61.1*	-1.6	2.2	7.3	-2.6
O=C(Cn1c(=S)[nH]c2ccccc21)c1ccccc1	8.6	22.1	-0.8	-2.9	9.2	2.9
O=S(=O)(c1ccc(Cl)cc1)N1CCN(c2ncccn2)CC1	-19.6	-6.4	13.5	-15.0	8.7	0.6
CCN(C[C@H]1N[C@@](C)(C(=O)OC)[C@H]2C(=O)N(C)C(=O)[C@@H]12)C(=O)Nc1ccc(C)cc1	-8.5	x	-3.5	51.8*	-7.0	x
COc1ccc(Nc2cc(Nc3ccccc3)ncn2)cc1	114.0	23.3	2.5	-9.5	-7.5	3.7
COc1ccc2c(c1)c(C(=O)CNc1nc(C)cs1)c(C)n2C	134.5	81.2*	-4.4	0.4	-12.5	3.3
Clc1ccc(/C=N/N2CCCCC2)cc1	-11.4	65.4*	-2.9	16.8	5.9	-14.8
S=c1[nH]nc(-c2ccc(Cl)cc2)n1Cc1ccccc1	172.1	-1.2	-5.3	-3.7	-1.3	-19.9
Cc1cc(C(=O)Nc2ccccc2Cc2ccccc2)no1	2.4	65.8*	-0.1	-6.6	-17.3	-13.4
C=CCNC(=O)c1ccc(Cn2c(=S)[nH]c3cc4c(cc3c2=O)OCO4)cc1	106.4	-76.4	-4.5	-4.2	-8.1	-10.8
Cc1ccn(Cc2n[nH]c(=S)n2Cc2ccccc2)n1	-21.9	77.9*	4.3	9.4	9.2	6.1
Nn1c(=O)c2ccccc2n2c(SCc3ccccc3)nnc12	-4.5	2.1	-5.0	27.4	-4.7	-4.6

High-throughput results: PubChem BioAssay, several laboratories
